According to PubChem BioAssay AID1851 (National Center for Advancing Translational Sciences (NCATS), 2009):
In all, about 16,000 compounds went through this assay and about 2,600 (16%) were called active. About 20% were inconclusive and are not listed. The sample holds actives, similar compounds and a random draw of the others, so the mix is not that of the screen. Values without a mark were called inactive. The call rests on the fitted dose curve; in most records, active means well fitted curve in the direction sought with a large enough effect; inconclusive means small, poorly fitted or top-dose-only effect, or effect the other way; inactive means no such curve, though single readings can be large or run the other way.

What follows are molecules tested against Cytochrome P450 2D6 (Homo sapiens) (UniProt P10635) (assay: Cytochrome panel assay with activity outcomes). Conditions: recombinant CYP, pro-luciferin dealkylation, luminescence, p450-cyp2d6; series mostly up to 57.1 µM.
Sequence of Cytochrome P450 2D6 (Homo sapiens) (P10635 whole entry, looked up): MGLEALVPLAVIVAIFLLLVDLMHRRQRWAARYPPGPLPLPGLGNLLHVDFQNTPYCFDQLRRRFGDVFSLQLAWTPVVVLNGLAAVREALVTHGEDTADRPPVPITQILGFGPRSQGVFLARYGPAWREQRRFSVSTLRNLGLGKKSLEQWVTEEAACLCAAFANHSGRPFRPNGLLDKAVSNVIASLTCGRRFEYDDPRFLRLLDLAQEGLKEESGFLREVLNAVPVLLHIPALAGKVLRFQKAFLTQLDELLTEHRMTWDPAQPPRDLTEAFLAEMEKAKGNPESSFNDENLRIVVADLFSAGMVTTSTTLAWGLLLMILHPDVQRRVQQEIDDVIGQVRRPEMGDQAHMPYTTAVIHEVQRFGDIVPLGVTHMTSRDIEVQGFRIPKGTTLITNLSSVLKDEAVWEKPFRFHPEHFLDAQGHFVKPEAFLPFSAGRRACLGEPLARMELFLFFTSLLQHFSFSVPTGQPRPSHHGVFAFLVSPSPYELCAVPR
On the % scale 0 is the no-effect control and ±100 the full control effect.

Row | SMILES | AC50 | activity, negative = inhibition
1 | N#Cc1cccc(NC(=O)N2CCCC3(CCN(C(=O)Oc4ccccc4)CC3)C2)c1 | inactive | 
2 | COc1ccc(C2SCC(=O)Nc3c2c(C)nn3-c2ccccc2)cc1OC (stereo not drawn) | inactive | 
3 | COc1cc2c(cc1OC)[C@@]13CCN4C=C5CCO[C@H]6CC(=O)N2[C@@H]1[C@@H]6[C@H]5C[C@H]43 |  | 9.01% [at 11.4 µM]
4 | CC(C)C[C@H]1C(=O)N2CCC[C@@H]2[C@]2(O)O[C@](NC(=O)[C@@H]3C=C4c5cccc6[nH]c(Br)c(c56)C[C@H]4N(C)C3)(C(C)C)C(=O)N12 | inactive | 
5 | C=CCN1C[C@H](C)N([C@@H](c2ccccc2)c2ccc(C(=O)N(CC)CC)cc2)C[C@H]1C | inactive | 
6 | O=C(O)/C=C\c1ccc[c]([Sb](=[O])([OH])[OH])c1 |  | -6.51% [at 11.4 µM]
7 | C[C@H]1[C@H](NC(=O)/C(=N/OC(C)(C)C(=O)O)c2csc(N)n2)C(=O)N1S(=O)(=O)O (stereo in doubt) |  | 3.51% [at 25.6 µM]
8 | CCCCN(CCCC)CCC(O)c1cc2c(Cl)cc(Cl)cc2c2cc(C(F)(F)F)ccc12 (stereo not drawn) | 3.98 µM (active) | 
9 | NCCc1ccc(S(=O)(=O)F)cc1 | 39.8 µM (active) | 
10 | CCCc1cc2c(n1CCO)C(C)C1CN(C(=O)c3ccccc3)C(C)(C(=O)OC)C21 (stereo not drawn) | inactive | 
11 | CCCCCCC[n+]1ccc(-c2cc[n+](CCCCCCC)cc2)cc1 | 7.94 µM (active) | 
12 | COC(=O)C[C@](O)(CCCC(C)(C)O)C(=O)O[C@@H]1C(OC)=C[C@]23CCCN2CCc2cc4c(cc2[C@H]13)OCO4 | inactive | 
13 | NC(N)=NS(=O)(=O)c1ccc(N)cc1 | inactive | 
14 | c1cncc([C@@H]2CCCCN2)c1 | inactive | 
15 | CCCN(CCC)C(=O)Cc1c(-c2ccc(Cl)cc2)nc2c(Cl)cc(Cl)cn12 | inactive | 
16 | O=C(O)c1cc[c]([Hg][S]c2ncnc3nc[nH]c23)cc1 | 1 µM (active) | 
17 | O=C(Nc1cccc(C(F)(F)F)c1)c1cccn(Cc2ccc3c(c2)OC(F)(F)O3)c1=O | inactive | 
18 | O=C1CS[C@@H](c2ccccc2Cl)c2cc(Cl)ccc2N1 | inactive | 
19 | O[C@@H](c1cc(-c2ccccc2)nc2c1ccc1ccccc12)[C@@H]1CCCCN1 | 3.16 µM (active) | 
20 | CNC(C)Cc1ccccc1Sc1ccc(O)cc1 (stereo not drawn) | 3.16 µM (active) | 

Row | SMILES | AC50 | activity, negative = inhibition
21 | CCCCc1ccc(C(=O)O)nc1 | inactive | 
22 | CN1C(=O)COc2c(C(=O)N[C@@H]3CN4CCC3CC4)cc(Cl)cc21 | inactive | 
23 | CN1CCc2nc3ccc(F)cc3c(C(N)=O)c2C1 | inactive | 
24 | C[C@]12CC[C@@H]3C(=CCc4cc(O)ccc43)[C@@H]1CCC2=O | inactive | 
25 | Nc1nc(N)c2nc(CNc3ccc(C(=O)N[C@H](CCC(=O)O)C(=O)O)cc3)cnc2n1 | inactive | 
26 | C=C[C@]12CN(C)[C@H]3C1[C@@]1(C(=O)Nc4ccccc41)[C@H]1C[C@H]2[C@H]3CO1 |  | -2.6% [at 25.6 µM]
27 | O=C(Nc1ccccc1)N1CCC2(CC1)CCN(C(=O)Oc1ccccc1)CC2 | inactive | 
28 | CCNC(C)(C)[C@@H](SS)c1ccc(Br)cc1 | 2 µM (active) | 
29 | O=C(O)[C@H]1CCN1 | inactive | 
30 | CC(NCc1ccc(Cl)cc1)C(O)c1ccccc1 (stereo not drawn) | 0.0708 µM (active) | 
31 | C[C@H](N)[C@H](O)c1ccc(O)c(O)c1 | inactive | 
32 | CN=C(NC#N)NCCSCc1nc[nH]c1C | inactive | 
33 | O=C(Nc1ccccc1)N1CC[C@@]2(CCCN(C(=O)Oc3ccccc3)C2)C1 | inactive | 
34 | Oc1ccc2c3c1O[C@@H]1c4[nH]c5c(c4C[C@@]4(O)[C@@H](C2)N(CC2CC2)CC[C@]314)C[C@]1(O)[C@@H]2Cc3ccc(O)c4c3[C@@]1(CCN2CC1CC1)[C@H]5O4 | inactive | 
35 | C[C@@]12CC[C@H]3[C@@H](CC[C@@H]4C[C@H](O)CC[C@]43C)[C@H]1CC[C@H]2O | inactive | 
36 | CCCCn1c(O)c(C(CC)=NCc2ccc(F)cc2)c(=O)[nH]c1=O | inactive | 
37 | CN(C)C(=O)Oc1cccc([N+](C)(C)C)c1 | inactive | 
38 | O=C(Nc1cccc(F)c1)N1CC2(CCN(C(=O)Oc3ccccc3)CC2)C1 | inactive | 
39 | Oc1ccc2c3c1O[C@H]1c4oc5ccccc5c4C[C@]4(O)[C@H](C2)N(CC2CC2)CC[C@@]314 | 1.26 µM (active) | 
40 | C[C@@]12CC[C@H]3[C@@H](CC=C4C[C@H](OS(=O)(=O)O)CC[C@]43C)[C@H]1CCC2=O | inactive | 

Row | SMILES | AC50 | activity, negative = inhibition
41 | CC1(C)[C@@H]2CC[C@]1(C)CN(CCC[N+](C)(C)C)C2 |  | 2.02% [at 11.4 µM]
42 | CC(=O)O[C@H]1CC[C@@]2(C)C(=CC[C@@H]3[C@H]2CC[C@]2(C)C(=O)CC[C@H]32)C1 | inactive | 
43 | Cc1cc(C)cc(C(=O)OC2C[C@H]3CC[C@@H](C2)N3C)c1 (stereo partly drawn) | 0.251 µM (active) | 
44 | C[C@H]1CC[C@@]2(NC1)O[C@@H]1C[C@H]3[C@@H]4CC[C@@H]5C[C@@H](O)CC[C@@]5(C)[C@@H]4CC[C@]3(C)[C@@H]1[C@@H]2C | inactive | 
45 | Cn1c(O)c(C(c2ccccn2)c2c(O)n(C)c(=S)n(C)c2=O)c(=O)n(C)c1=S | inactive | 
46 | C[C@@]12CC[C@H]3[C@@H](CCC4=C(O)C(=O)CC[C@]43C)[C@H]1CCC2=O | inactive | 
47 | O=C1Nc2ccc(I)cc2/C1=C/c1cc(Br)c(O)c(Br)c1 | inactive | 
48 | CC(C)C(=O)CP(=O)(O)O |  | -4.98% [at 11.4 µM]
49 | N[C@@]1(C(=O)O)CC[C@H](C(=O)O)C1 | inactive | 
50 | COc1ccc2c3c1O[C@@H]1C(=O)CC[C@@]4(O)[C@@H](C2)N(CC2CC2)CC[C@]314 | 5.01 µM (active) | 
51 | CCN(CC)c1ncnc2c1ncn2[C@@H]1O[C@@H](COP(=O)(O)OP(=O)(O)C(Br)(Br)P(=O)(O)O)[C@H](O)[C@@H]1O | inactive | 
52 | O=C(O)C[C@H]1NCc2cc3ccccc3nc21 |  | 3.21% [at 11.4 µM]
53 | O=C(O)c1nn(Cc2ccc(Cl)cc2Cl)c2ccccc12 | inactive | 
54 | CN1CC[C@@]2(CCCN(C(=O)Oc3ccccc3)C2)C1 | inactive | 
55 | c1cc(CN2CCCCC2)cc(OCCCNc2nc3ccccc3s2)c1 | inactive | 
56 | CCC[C@@](C)(COC(N)=O)COC(=O)NC(C)C | inactive | 
57 | CCC12C=CCN3CCC4(c5cc(Br)c(OC)cc5N(C)C4C(O)(C(=O)OC)C1OC(C)=O)C32 (stereo not drawn) | 2.51 µM (active) | 
58 | Fc1ccc(C(OCCN2CCN(C/C=C\c3ccccc3)CC2)c2ccc(F)cc2)cc1 | 7.94 µM (active) | 
